Screens from PubChem.
PAX8 reporter – inhibitors of PAX8-driven TPO luciferase reporter, primary screen, RMG-I cells, single concentration; SteadyGlo, 24 h; inhibition, % at 12.6 µM; 1.2% of 360,000 active;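 active means mean replicate inhibition at least 60% with every replicate also reaching 60%; inconclusive means only one of the two criteria is met; inactive means mean below 60% and not all replicates reaching 60%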;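 further: luciferase light reporting Pax8 driven TPO promoter activity; plate controls were median of neutral control wells for no effect and mitoxantrone controls for full effect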
INS-1E GSIS act – GLuc luminescence reporter in INS-1E cells, primary screen for activators of glucose-dependent secretion of insulin; INS-1E GLuc reporter insulin secretion, 2-3 h; activation, % at 16.6 µM; 0.61% of 370,000 active;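 active means lowest replicate activation of at least 40%, so every replicate reaches that level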;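 further: 0% = median of neutral control wells and 100% = median of IBMX positive control wells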
EWS-Fli inh – EWS/Fli-driven NR0B1 reporter inhibitors, primary screen, A673 cells, NR0B1 luciferase, luminescence, MLPCN library; viability-normalised; AID 651661, 2012; 0.67% of 350,000 active; inhibition, % at 12.6 µM;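 active means mean inhibition of at least 50% after viability correction, with every replicate also passing that limit; inconclusive means mean reaches 50% but only one of two replicates passes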;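 further: firefly luciferase signal divided by Alamar Blue viability fluorescence both relative to DMSO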
PGC1a acetyl inh – inhibitors of PGC1a acetylation signal, primary screen, cell-based, U2OS, AlphaScreen, inhibitor mode | AlphaScreen anti-acetyl-lysine; with virally co-expressed GCN5 acetyltransferase | inhibition, % at 15.6 µM | 0.17% of 350,000 active | AID 651687, 2012;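 active means every replicate shows inhibition of at least 40%; inconclusive means mean inhibition at least 40% but some replicate below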;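 further: 0% = neutral control wells and 100% = positive control wells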
CFTR F508del cor – F508del CFTR correction, initial screen, CFBE line, single point; CFBE cells, YFP halide quenching; stimulated with forskolin plus potentiator P3; % fluorescence drop versus neutral controls; activity (quench increase), % at 7.58 µM; 0.36% of 350,000 active;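 active means mean added fluorescence quench of at least 8% versus neutral control, with both replicates also reaching 8%; inconclusive means only one of the mean or replicate conditions met; inactive means mean below 8% and not both replicates reaching 8%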;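 further: cells transiently co-express mutant CFTR-F508del with the halide-sensitive YFP; corrector assay measuring rescue of mutant channel to the surface after 24 h compound exposure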
Env fusion inh – inhibitors of HIV-1 Env-driven cell-cell fusion, primary screen, HeLa-JRFL effector, CEM21 target cells, luciferase. 1.1% of 360,000 active. inhibition, % at 12.3 µM;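 active means mean replicate inhibition score of at least 50 and every replicate individually at or above 50; inconclusive means only one of the two criteria met; inactive means mean below 50 and not all replicates reaching 50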;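 further: 0% = plate neutral controls and 100% = maraviroc near 300 nM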
* = called active by the depositor; ? = inconclusive; · = no result given; [ ] = dose if it differs, or a comment. Most compounds without a hit are left out; they make up all but 2.7% or so of the library.

SMILES	PAX8 reporter	INS-1E GSIS act	EWS-Fli inh	PGC1a acetyl inh	CFTR F508del cor	Env fusion inh
CCC(=O)N1CC2(CCN(C(=O)c3cccnc3)CC2)c2c([nH]c3cc(OC)ccc23)[C@@H]1CO	·	3	-3	-3	0	·
Cc1noc(C)c1NC(=O)Nc1ccc2c(c1)C(=O)N([C@H](C)CO)C[C@H](C)[C@H](CN(C)C(=O)c1ccccc1)OCCCC[C@@H](C)O2	-18	8	-1	-4	-3	11[16.7 µM]
COc1ccc(Cl)cc1NC(=O)CN(C1CCCCC1)S(C)(=O)=O	-8	·	·	-15	·	125*
COc1ccc(-c2cnc3c(c2)C(=O)N([C@@H](C)CO)C[C@H](C)[C@@H](CN(C)C(=O)C2CCC2)O3)cc1	·	-8	-23	0	0	9[16.7 µM]
O=C(CC1C(=O)NCCN1Cc1cccc(F)c1)NC1CCC1 (configuration not stated)	-27	-5	·	-1	-4	-1
C[C@H]1CN([C@@H](C)CO)C(=O)c2cc(C#CC3CCCCC3)cnc2O[C@@H]1CN(C)Cc1ccncc1	·	-24	6	-6	2	-2[16.7 µM]
O=C(NC1CCCCC1)N1CC2(C1)[C@H](c1ccccc1)[C@@H](CO)N2CC1CC1	-46	-14	1	-1	-4	5[16.7 µM]
Cc1ccc(S(=O)(=O)Nc2ccc3c(c2)C(=O)N([C@H](C)CO)C[C@@H](C)[C@@H](CN(C)C(=O)NC2CCCCC2)OCCCC[C@H](C)O3)cc1	0	-21	-15	-10	1	-116[16.7 µM]
COc1ccc(CN(C)C[C@H]2OCCCC[C@@H](C)Oc3ccc(NC(=O)Nc4ccc(C(F)(F)F)cc4)cc3C(=O)N([C@H](C)CO)C[C@H]2C)cc1	41	-9	56*	21	8	6[16.7 µM]
COc1ccc2c3c(n(C)c2c1)[C@H](CO)N(Cc1nccs1)CC31CN(C)C1	·	19	-2	4	1	·
C=CCN=c1scc(-c2ccc(F)cc2)n1/N=C/c1ccccn1	-70	7	-123	·	4	10
Cc1ccccc1CNC(=O)C1CCCN(c2nnc(C)c3c(C)n(-c4ccccc4)nc23)C1 (configuration not stated)	95*	1	40	-7	1	11
C[C@@H]1CN([C@H](C)CO)C(=O)c2cc(NS(=O)(=O)c3ccc(Cl)cc3)ccc2O[C@@H](C)CCCCO[C@@H]1CN(C)C(=O)CCC(F)(F)F	28	-17	·	7	2	-24[16.7 µM]
COc1cc2c(cc1OC)[C@H](C)N(C(=O)NCc1ccccc1)CC2	-16	54*	0	1	1	-5
O=C(N/N=C/c1cccc2ccccc12)c1ccccc1Cl	0	-24	-36	·	1	-10
CC1Cc2ccccc2N1S(=O)(=O)c1cccc(C(=O)N2CCN(c3ncccn3)CC2)c1 (configuration not stated)	31	-20	-29	·	8.5*	-29
CC(=O)N(C)C[C@@H]1Oc2cc(-c3ccc(C)cc3)ccc2S(=O)(=O)N([C@H](C)CO)C[C@@H]1C	·	4	-5	2	-1	12[16.7 µM]
O=C(c1ccc(Cl)cc1)c1cc([N+](=O)[O-])ccc1N1CCOCC1	43	1	59*	·	2	-53
COCC(=O)N1[C@@H](CO)[C@@H](c2ccc(-c3cccc(F)c3)cc2)C12CN(C(=O)C1CC1)C2	·	2	-5	-4	1	·
Cn1c(NCc2ccccc2F)nc2cc(-c3ccccc3)sc2c1=O	-11	-37	0	-16	-3	7
O=S(=O)(Nc1cc(Sc2cccc3cccnc23)c(O)c2ccccc12)c1ccccc1	105*	·	6	·	26*	·
O=C(Nc1cccc(F)c1)N[C@H]1CC[C@@H](CCNS(=O)(=O)c2cccc(Cl)c2)O[C@H]1CO	-5	-28	43	2	-1	96*[16.7 µM]
CCOC(=O)C1(C)C=C(Nc2ccc(OC)cc2)C(=O)N1c1ccc(OC)cc1 (configuration not stated)	2	59*	·	-12	·	14
CNC[C@@H]1Oc2ccc(NC(=O)Nc3ccccc3)cc2C(=O)N([C@H](C)CO)C[C@@H]1C	-6	-4	·	4	-2	22[16.7 µM]
C[C@H](CO)N1C[C@H](C)[C@@H](CN(C)Cc2ccc3c(c2)OCO3)OCCCC[C@H](C)Oc2ccc(NC(=O)Nc3ccc(F)cc3)cc2C1=O	23	-12	10	-5	-2	-27[16.7 µM]
SMILES	PAX8 reporter	INS-1E GSIS act	EWS-Fli inh	PGC1a acetyl inh	CFTR F508del cor	Env fusion inh
COc1ccc(S(=O)(=O)Nc2cc3c(cc2C(C)=O)OCO3)cc1	14	-7	55*	·	12*	-15
CS(=O)(=O)N1CCN(c2ccccc2NC(=O)C(c2ccccc2)c2ccccc2)CC1	·	·	·	-10	·	71*
COc1cccc(/C=C2\SC(=S)N(CCC(=O)N3CCCCC3CCO)C2=O)c1 (configuration not stated)	70*	-11	4	9	2	-7
CN(Cc1ccc(F)cc1)C(=O)c1cc(COc2ccc(-n3cncn3)cc2)on1	19	-41	0	7	0	62*
COc1ccc(C(CC(=O)Nc2ccccn2)N2Cc3ccccc3C2=O)cc1 (configuration not stated)	-55	-23	-51	76*	-1	9
N#C/C(=C/c1ccc(Sc2nc3ccccc3[nH]2)o1)c1ccccc1F	·	-43	·	·	·	73*
Cc1cc2oc(=O)cc(-c3ccccc3)c2c(C)c1-c1ccc(O)cc1	-1	10	14	7	9.2*	-61
Cc1c(C)c2ccc(OCC(=O)Nc3ccccn3)c(C)c2oc1=O	-15	-5	·	·	-3	83*
O=C(c1ccccn1)N1CC2(C1)[C@H](c1ccccc1)[C@@H](CO)N2Cc1cccnc1	·	7	-1	15	-2	·
Cc1ccc2c(c1)c(-c1ccccc1)nc1nncn12	9	46*	7	-2	2	-29
CCOc1ccc(CCNC(=O)COC(=O)c2nc3nc(C)cc(C)n3n2)cc1OCC	-1	45*	·	2	·	5
CCC1CCCCN1S(=O)(=O)c1ccc(NC(=O)c2ccncc2)cc1 (configuration not stated)	12	-44	·	·	-1	63*
C[C@H](CO)N1C[C@H](C)[C@H](CN(C)S(=O)(=O)c2ccc(Cl)cc2)Oc2c(NC(=O)c3nc4ccccc4s3)cccc2C1=O	30	-7	-8	14	2	-3[16.7 µM]
